Reference: ChEMBL document CHEMBL4513216, “Probing the Open Global Health Chemical Diversity Library for Multistage-Active Starting Points for Next-Generation Antimalarials” (ACS Infect Dis, 2020)
Among all 68,000 compounds or so, about 2,700 (4%) showed an effect of 50% or more. The list comes from a sample in which strong results are over-represented; it also holds similar structures and randomly drawn compounds.

tested on: Plasmodium berghei; experiment: Screen against P. berghei liver stage (PbLuc), transformed with Luciferase, at 2uM; assay type: functional, HepG2; settings: tested at 2 uM

Compound	INHIBITION [%]
CC(C)Nc1ncnc2c1CCN(C(=O)[C@H]1CCCO1)CC2	35.89
CCN(CC)c1ncc(Cl)c(C(=O)NC2CCC(O)CC2)n1 (centres undefined)	-2.22
CCNc1nc2c(s1)C(=O)CN(C(=O)NCCc1ccccc1)C2	12.31
O=C(NCCc1ccccc1)N1CCC(C2OCCO2)CC1	5.92
Cc1ccc(CN2C[C@@H](N(C)C)[C@H]3OCCC[C@H]32)o1	39.57
Cc1c(C(=O)NC2=NCCS2)cnn1-c1ccc(Br)cc1	-23.27
CC(=O)N1CCOC2(CCN(C(=O)c3cnoc3C)CC2)C1	-21.09
Cc1cc(-c2cnc(N3CCCC(C)C3)nc2-c2cccnc2C)on1 (centres undefined)	-39.75
COc1cccc2c(=O)n(Cc3cccnc3)cnc12	-66.95
O=c1[nH][nH]cc1-c1ccnc(NCCc2cccnc2)n1	7.4
CCC(NC(=O)c1cnc(N(C)C)nc1C)c1ccc(S(C)(=O)=O)cc1 (centres undefined)	70.81
CN1CCN([C@@H]2CN(C(=O)c3cc4cccc(F)c4[nH]3)C[C@H]2O)CC1	-17.65
Cc1cc(C2CCC2)nc(N2CC(n3cccn3)C2)n1	52.6
O=C([C@@H]1Cc2[nH]cnc2CN1C(=O)NC1CCCCC1)N1CCCC1	17.77
Cc1noc(C)c1C(=O)NCCN1CCOCC1	63.46
CS(=O)(=O)N1CC[C@]2(O)CCN(c3cc(C#N)ccn3)C[C@@H]2C1	19.44
COCCN1C[C@H]2CN(C(=O)C3CC3)CCN2C1=O	14.65
C=c1ccoc1=C1NN=C(CNCC2CCCN2c2cccnn2)O1 (centres undefined)	-10.6
Cc1cc(C)c2nc(CN3CCC(CN)C3)cc(O)c2c1 (centres undefined)	25.06
CC(C)NC(=O)[C@@H]1C[C@H](N)CN1C(=O)c1cc2c([nH]c1=O)CCCC2	-34.26
COc1ccc(N2CCN(C(=O)CCc3n[nH]c(C)n3)CC2=O)cc1	62.3
O=C(NCCn1cccn1)c1nnc2ccccc2n1	7.42
COc1ccc(OC)c(C2CCN(c3ccc4cc[nH]c4n3)C2)c1 (centres undefined)	29.98
COCCn1cncc1CN1CCCC(C(=O)Cc2ccccc2)C1 (centres undefined)	58.09
Cn1ccnc1CN(Cc1ccccn1)Cc1ccccc1Cl	-8.33
Cc1cccc(CN2CC[C@H]3[C@H]2CCN3C(=O)c2cnn(C)c2)n1	51.4
CC(C)(O)CN1CCN(C(=O)COCC(F)(F)F)CC1	13.76

Compound	INHIBITION [%]
Cc1cc(C)c2c(c1)NC(=O)C2CC(=O)O (centres undefined)	33.22
Cc1cc(NC(=O)Cn2nc(C)c(C#N)c2N)ccc1Br	55.86
O=C1N(c2cccnc2)CCC12CCCN(Cc1ccoc1)C2 (centres undefined)	16.39
CN(C1CCN(C(=O)NCCc2ccc(F)cc2F)CC1)S(C)(=O)=O	8.56
Cn1c(CN2CCCCCC2)cc(=O)c(O)c1CN1CCCC1	29.19
CC(C)N(CCCNC(=O)C1CCOCC1)S(C)(=O)=O	18.14
CC(C)n1ccnc1CN1CCCN(C(=O)CC2CCCO2)CC1 (centres undefined)	33.82
COc1cc(C)c(CN2CCC3(CC2)C(C(=O)O)CC(=O)N3C)cc1C (centres undefined)	1.82
NC(=O)C1CCN(C(=O)NCc2ccccc2Cn2cncn2)CC1	64.07
CN(C)C(=O)NCc1cc2n(n1)CCCN(CC1[C@H]3CNC[C@@H]13)C2 (some centres undefined)	14.46
CCn1cc(CN2CCc3nc(N4CCOCC4)nc(O)c3CC2)cn1	7.86
C[S+]([O-])CCNC(=O)N1CCSC2(CCCCC2)C1 (centres undefined)	-66.38
O=C(N1CCOCC1)N1CCc2[nH]nc(COc3cccc(Cl)c3)c2C1	5.04
Cc1cnn(CC2CCCN2Cc2coc(-c3ccc(F)cc3)n2)c1 (centres undefined)	7.8
NS(=O)(=O)c1ccc(NCc2ccco2)c2ncccc12	7.3
COc1ccc(CNC(=O)CCc2nnc3ccccn3c2=O)cc1	8.41
COc1ccnc(N2CCN(CC(O)CN3CCOCC3)CC2)n1 (centres undefined)	58.05
Cc1noc(C)c1CN(C)C(=O)Cn1c(=O)n(C)c2ccccc21	-43.5
O=C(CC1CCN(c2cccnn2)CC1)NC1CCOCC1	-36.08
CC(Cn1ccnc1)NC(=O)N1CCN(Cc2cccnc2)CC1 (centres undefined)	-36.13
CS(=O)(=O)N1CCc2sc(C(=O)NCc3ccccc3)cc21	38.62
CC(C)c1cncnc1N1CC[C@H](N2CCOCC2)[C@H](CCCO)C1	68.36
Cc1cccc(CNc2n[nH]c(C)n2)c1	14.11
CC(C)c1sc(Cl)nc1C(=O)N1CCN(c2ccccn2)CC1	20.42
CN(C)c1ncccc1NC(=O)COCC1CC1	64.35
COCC(=O)N1CCC2(CCN(Cc3cccnc3)C2)CC1	51.81
Cc1ccc(CN(C)C(=O)CN2CC(n3cccn3)C2)o1	3
